According to PubChem BioAssay AID720535 (National Center for Advancing Translational Sciences (NCATS), 2013):
About 420 (26%) of roughly 1,600 compounds were called active. A call without a number means that no potency is given here. Roughly 40% stayed inconclusive and do not appear here. Calls follow the shape of the dose curve; as a rule, active = well fitted inhibition curve with a large enough effect; inconclusive = small, poorly fitted or top-dose-only effect; inactive = flat fitted curve, though single readings scatter. The full list was thinned out, with actives kept by preference.
Potency is read from the fitted curve at half-maximal effect.

Assay: qHTS for Inhibitors of TGF-b: Cytotox Counterscreen for Cherry Picks; also: nearly all actives have a fitted effect of over 70% in size
Details: HepG2 CAGA-GFP viability, ATP luminescence, 18 h, cells stimulated with TGF-beta, 500 pg/mL; series mostly up to 46.1 µM
Excerpt: TGF-b is a main component in the TGF-b signaling pathway which plays diverse roles in cellular and development pathways. TGF-b is mediated by transcription factors called "Smads". Although the Smad-dependent pathway is the primary canonical TGF-b signaling mode, TGF-b1 can also activate alternative signaling pathways, including those involving MAPK (ERK, JNK and p38). This interaction may mediate or enhance Smad-dependent responses, or can exert Smad-independent effects. The complexity of this signaling cascade allows the TGF-b superfamily to perform unique, overlapping or redundant functions. We believe that targeting the TGF-beta pathway at the Smad-transcription factor level may eliminate the consequences of disrupting the entire pathway and offer specificity without affecting other signaling pathways. Smad3 is the primary transducer of TGF-b's signals and Smad3 regulates many functions attributed to TGF-b signaling. We hypothesize that Smad3 inhibitors will selectively eliminate Smad3-specific TGF-beta signals without undesired off-target effects. We aim to identify Smad3-small molecule antagonists using a quantitative high throughput screening (qHTS) approach. A high-throughput assay was developed to screen the NIH Molecular Libraries Small Molecule Repository (MLSMR). This is a cell based assay, where TGF-b is tagged with GFP. This is a counterscreen that evaluates the cytotoxicity of the compounds that were identified as hits in the primary cell-based screen (AID 588855). MH087449NIH Chemical Genomics Center [NCGC] NIH Molecular Libraries Probe Centers Network [MLPCN] MLPCN Grant: MH087449 Assay Submitter (PI): Sushil Rane, National Institute of Diabetes and Kidney Diseases
Suspensions of trypsinized HEPG2 CAGA-GFP cells were dispensed into white, tissue culture-treated, solid 1536-well plates at 5uL/well (1000 cells/well final concentration) in DMEM medium supplemented with 1% FBS. Plates were incubated at 37 degrees C for 2 hours, after which 23 nL of compounds or DMSO were delivered to each well using a pin tool. One uL of recombinant TGF-beta in DMEM (1% FBS) was then dispensed (500 pg/mL final concentration), and plates were incubated at 37 degrees C for 18 hours. Two uL of CellTiter Glo (Promega), a luminescence-based viability reagent, was dispensed, followed by a 10 minute room temperature incubation. The plates were then measured on a PerkinElmer ViewLux plate reader for luminescence (clear filter) using a 5 second exposure. The %Activity was determined from the corrected luminescence values. Wells containing media only (no cells) were used to normalize %Activity of identified toxic compounds; media-only wells corresponded to 100%Activity (complete cell-killing), while DMSO-dosed cell controls were used to normalize 0%Activity (no toxicity). Concentration-response curves were fitted to the signals arising from the resulting luminescence. The concentration-effect curves were then classified based on curve quality (r2), response magnitude and degree of measured activity, and compounds were subsequently categorized based on their curve class.
For `COc1cccc(CNc2nc(NCc3ccccc3OC)nc3ccsc23)c1`, the Potency was 16.4 µM (active).
For `Cc1cccc2sc(N(CCCN(C)C)C(=O)CCS(=O)(=O)c3ccccc3)nc12`, the Potency was 18.4 µM (active).
For `CCCc1cc(-c2n[nH]c(=S)n2CC)c2ccccc2n1`, the Potency was “inactive”.
With `Fc1cc(F)c2nc(Nc3nc4c(F)cccc4s3)sc2c1` the Potency was “inactive”.
In the case of `Cc1cc(C)cc(N(CC(=O)N2CC=C(c3ccccc3)CC2)S(=O)(=O)c2c(C)noc2C)c1`, the Potency was “inactive”.
For `CC1CCc2c(nc3ncnn3c2Nc2ccc(OC(F)(F)F)cc2)C1` (centres undefined), the Potency was “inactive”.
For `Cc1ccc(CN2CC(N3CCC(Cc4ccccc4)CC3)CS2(=O)=O)cc1` (centres undefined), the Potency was “inactive”.
In the case of `CC(=O)c1cccc(-c2cnc3c(NC=O)cc(-c4ccc(N(C)C)cc4)cn23)c1`, the Potency was “inactive”.
In the case of `CCOC(=O)C1=C(N)N(c2ccc(C)cc2)C2=C(C(=O)CCC2)C1c1cccs1` (centres undefined), the Potency was “inactive”.
In the case of `c1ccc2cc3c(NCCN4CCOCC4)ccnc3cc2c1`, the Potency was 18.4 µM (active).
With `COc1cc(NC(=O)c2[nH]cnc2C(N)=O)cc(C(=O)Nc2cccc(C(F)(F)F)c2)c1` the Potency was 20.6 µM (active).
For `FC(F)(F)c1ccccc1Cc1c(-c2ccccc2)nc2c3ccccc3ccn12`, the Potency was “inactive”.
For `Cc1ccc(S(=O)(=O)Nc2nc3ccccc3nc2N2CCc3ccccc3C2)cc1`, the Potency was “inactive”.
For `CN(C(=O)c1cccc(NC(=O)Cc2cccc([N+](=O)[O-])c2)c1)C1CCCCC1`, the Potency was “inactive”.
With `COc1ccc(CC(=O)Nc2ccccc2NC(=O)c2ccco2)cc1OC` the Potency was “inactive”.
For `COc1cccc2sc(N(CCCN(C)C)C(=O)CCS(=O)(=O)c3ccccc3)nc12`, the Potency was 13 µM (active).
With `O=C(Nc1ccc(Cl)cc1)Nc1nnc(/C=C/c2ccccc2)s1` the Potency was “inactive”.
In the case of `O=C(/C(=C/c1cccc(Cl)c1)c1nc2ccccc2[nH]1)c1ccccc1`, the Potency was 6.51 µM (active).
In the case of `CN(C)c1nc(=Nc2cccc(Cl)c2)ss1`, the Potency was “inactive”.
In the case of `O=C(Nc1nnc(S(=O)(=O)N2CCCCCC2)s1)c1cccc(Br)c1`, the Potency was 7.31 µM (active).
For `O=c1[nH]c(CCl)nc2cc(-c3ccc(Cl)cc3)sc12`, the Potency was 23.1 µM (active).
With `Cc1ccnc(NC(=O)C2CCN(S(=O)(=O)c3c(C)c(C)cc(C)c3C)CC2)c1` the Potency was 11.6 µM (active).
In the case of `CN(c1ccccc1)S(=O)(=O)c1ccc(C(=O)N2CCN(c3ccccc3Cl)CC2)cc1`, the Potency was “inactive”.
For `Cc1cccc(CS(=O)(=O)c2ncc(Cl)c(C(=O)Nc3ccc(F)cc3)n2)c1`, the Potency was 10.3 µM (active).
With `OCCCNc1nccc(-c2cc(Nc3cccc(Cl)c3)ncn2)n1` the Potency was 0.651 µM (active).
For `COC(=O)COc1cccc2c(=O)n(CC(=O)NCc3ccccc3)ccc12`, the Potency was “inactive”.
In the case of `O=C(NC1=CC(=O)c2ccccc2C1=O)c1ccccc1`, the Potency was 8.2 µM (active).
With `COc1cc(NC(=O)c2ccccc2NS(=O)(=O)c2ccc(Cl)s2)cc(OC)c1` the Potency was 8.2 µM (active).
In the case of `COc1ccc(C)cc1S(=O)(=O)N1CCN(S(=O)(=O)c2cc(C(=O)O)ccc2C)CC1`, the Potency was “inactive”.
For `CN(C)CCNC(=O)c1ccc(Cl)c2cc3ccccc3nc12`, the Potency was 2.59 µM (active).
In the case of `Cn1c(=O)n(C)c2cc(S(=O)(=O)N3CCCc4ccccc43)ccc21`, the Potency was “inactive”.
With `CC[C@H]1CN2CCc3cc(OC)c(OC)cc3[C@@H]2C[C@@H]1C[C@H]1NCCc2cc(OC)c(OC)cc21` the Potency was 3.66 µM (active).
For `Cc1ccc(C)c(S(=O)(=O)N2CCN(CC(=O)Nc3ccc([N+](=O)[O-])cc3)CC2)c1`, the Potency was “inactive”.
For `Cc1ccc(S(=O)(=O)Nc2ccc3c(c2)C(=O)N([C@H](C)CO)C[C@@H](C)[C@@H](CN(C)C(=O)Nc2cccc4ccccc24)O3)cc1`, the Potency was “inactive”.
With `Cc1cccc(NC(=O)c2nc(S(=O)(=O)Cc3ccccc3)ncc2Cl)c1` the Potency was 4.61 µM (active).
For `Clc1ccc2c(c1)C1=C(C(c3ccncc3)O2)C(c2ccc(Br)cc2)n2ncnc2N1` (centres undefined), the Potency was “inactive”.
In the case of `COc1ccc2nc(N3CCN(C(=O)c4ccc([N+](=O)[O-])o4)CC3)sc2c1`, the Potency was 23.1 µM (active).
For `COc1ccc(-c2onc(C)c2-c2ccc3c(c2)OCCO3)c(O)c1`, the Potency was “inactive”.
With `COc1cc(CC(=O)Nc2nc(-c3ccc(F)c(F)c3)cs2)cc(OC)c1OC` the Potency was 9.2 µM (active).
